Molecules are shown by their SMILES. Values joined by “and” are separate entries in the source; they are usually repeats but may differ in a detail not shown here. Equal values may be shown once.

Test [1] has as its target Leukocyte tyrosine kinase receptor (Homo sapiens) (UniProt P29376). The note with it: at 1 µM.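 Further: each value is the mean inhibition of LTK.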
The target of test [2] is Tyrosine-protein kinase Lyn (Homo sapiens) (UniProt P07948). Particulars: at 0.1 µM.
Test [3] has the same target. Particulars: at 1 µM.
For test [4] the target is unchanged. The note with it: at 0.1 µM. This is another data set of the same source.
Test [5] has the same target. Particulars: at 1 µM. This is another data set of the same source.
Test [6] concerns the target T1, Tyrosine-protein kinase Mer (Homo sapiens) (UniProt Q12866).
T1 sequence (whole entry): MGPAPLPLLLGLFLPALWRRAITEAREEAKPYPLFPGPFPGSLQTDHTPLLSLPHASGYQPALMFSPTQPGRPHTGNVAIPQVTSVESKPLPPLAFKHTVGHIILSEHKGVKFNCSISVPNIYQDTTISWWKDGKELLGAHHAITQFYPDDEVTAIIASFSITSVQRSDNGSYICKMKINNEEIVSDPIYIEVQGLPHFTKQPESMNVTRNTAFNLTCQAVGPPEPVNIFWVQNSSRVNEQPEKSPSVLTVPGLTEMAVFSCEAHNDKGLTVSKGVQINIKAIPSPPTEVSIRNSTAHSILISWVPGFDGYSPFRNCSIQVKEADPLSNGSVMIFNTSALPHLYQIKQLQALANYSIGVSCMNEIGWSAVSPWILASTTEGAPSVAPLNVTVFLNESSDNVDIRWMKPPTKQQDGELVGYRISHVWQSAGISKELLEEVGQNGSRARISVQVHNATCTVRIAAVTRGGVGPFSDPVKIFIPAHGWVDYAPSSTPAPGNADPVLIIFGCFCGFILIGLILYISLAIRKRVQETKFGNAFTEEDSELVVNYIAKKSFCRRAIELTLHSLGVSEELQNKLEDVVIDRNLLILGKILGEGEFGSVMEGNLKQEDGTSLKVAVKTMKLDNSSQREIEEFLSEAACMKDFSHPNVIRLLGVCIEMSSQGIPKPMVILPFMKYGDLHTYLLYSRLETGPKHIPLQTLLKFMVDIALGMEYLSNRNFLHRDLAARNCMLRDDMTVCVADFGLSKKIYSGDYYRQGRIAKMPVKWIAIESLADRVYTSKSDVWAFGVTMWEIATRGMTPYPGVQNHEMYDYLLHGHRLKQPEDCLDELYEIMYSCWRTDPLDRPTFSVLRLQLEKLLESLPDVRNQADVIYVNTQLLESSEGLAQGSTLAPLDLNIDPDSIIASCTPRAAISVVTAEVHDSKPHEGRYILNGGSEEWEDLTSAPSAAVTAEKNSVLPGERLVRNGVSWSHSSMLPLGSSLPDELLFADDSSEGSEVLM
The note with it: at 0.1 µM.

For test [7], the target named is T1, Tyrosine-protein kinase Mer (Homo sapiens). The note with it: at 1 µM.
Test [8] has as its target Hepatocyte growth factor receptor (Homo sapiens) (UniProt P08581). Particulars: at 0.1 µM.
For test [9] the target is unchanged. Particulars: at 1 µM.
The target of test [10] is T2, Muscle, skeletal receptor tyrosine-protein kinase (Homo sapiens) (UniProt O15146).
T2 sequence (whole entry): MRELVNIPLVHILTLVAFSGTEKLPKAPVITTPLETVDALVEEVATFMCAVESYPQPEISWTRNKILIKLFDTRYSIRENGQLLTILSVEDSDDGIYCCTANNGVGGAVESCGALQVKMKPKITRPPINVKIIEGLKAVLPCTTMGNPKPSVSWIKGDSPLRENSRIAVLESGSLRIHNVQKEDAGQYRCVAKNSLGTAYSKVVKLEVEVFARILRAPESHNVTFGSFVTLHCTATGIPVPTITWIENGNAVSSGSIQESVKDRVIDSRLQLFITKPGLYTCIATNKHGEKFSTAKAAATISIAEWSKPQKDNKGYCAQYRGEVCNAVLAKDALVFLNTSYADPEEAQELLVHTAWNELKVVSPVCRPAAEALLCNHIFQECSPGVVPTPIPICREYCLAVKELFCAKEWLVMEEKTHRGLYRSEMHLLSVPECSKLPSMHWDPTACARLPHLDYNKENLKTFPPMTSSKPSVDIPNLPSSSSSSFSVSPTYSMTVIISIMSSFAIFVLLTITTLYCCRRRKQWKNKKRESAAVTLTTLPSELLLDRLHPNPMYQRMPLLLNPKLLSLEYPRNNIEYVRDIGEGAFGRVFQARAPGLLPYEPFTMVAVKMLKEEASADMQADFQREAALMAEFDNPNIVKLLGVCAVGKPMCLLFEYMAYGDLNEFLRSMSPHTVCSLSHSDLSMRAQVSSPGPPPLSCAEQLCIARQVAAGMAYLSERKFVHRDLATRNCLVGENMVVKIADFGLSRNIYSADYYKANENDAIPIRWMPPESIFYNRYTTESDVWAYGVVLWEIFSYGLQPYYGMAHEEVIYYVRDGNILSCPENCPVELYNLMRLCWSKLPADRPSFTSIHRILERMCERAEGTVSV
The note with it: at 0.1 µM.

The target of test [11] is T2, Muscle, skeletal receptor tyrosine-protein kinase (Homo sapiens). The note with it: at 1 µM.
Test [12] has as its target Platelet-derived growth factor receptor alpha (Homo sapiens) (UniProt P16234). The note with it: at 0.1 µM.
The target is the same in test [13]. Particulars: at 1 µM.
For test [14], the system named is Platelet-derived growth factor receptor alpha (Homo sapiens), P16234 [D842V]. The note with it: at 0.1 µM.
For test [15] the test system is unchanged. Particulars: at 1 µM.
The subject of test [16] is Platelet-derived growth factor receptor alpha (Homo sapiens), P16234 [T674I]. The note with it: at 0.1 µM.
The test system is the same in test [17]. The note with it: at 1 µM.
For test [18], the system named is Platelet-derived growth factor receptor alpha (Homo sapiens), P16234 [V561D]. The note with it: at 0.1 µM.
The test system is the same in test [19]. Particulars: at 1 µM.
Test [20] addresses Platelet-derived growth factor receptor beta (Homo sapiens) (UniProt P09619). The note with it: at 0.1 µM.

Chain of Platelet-derived growth factor receptor alpha (Homo sapiens), P16234 [V561D] (P16234 whole entry V561D): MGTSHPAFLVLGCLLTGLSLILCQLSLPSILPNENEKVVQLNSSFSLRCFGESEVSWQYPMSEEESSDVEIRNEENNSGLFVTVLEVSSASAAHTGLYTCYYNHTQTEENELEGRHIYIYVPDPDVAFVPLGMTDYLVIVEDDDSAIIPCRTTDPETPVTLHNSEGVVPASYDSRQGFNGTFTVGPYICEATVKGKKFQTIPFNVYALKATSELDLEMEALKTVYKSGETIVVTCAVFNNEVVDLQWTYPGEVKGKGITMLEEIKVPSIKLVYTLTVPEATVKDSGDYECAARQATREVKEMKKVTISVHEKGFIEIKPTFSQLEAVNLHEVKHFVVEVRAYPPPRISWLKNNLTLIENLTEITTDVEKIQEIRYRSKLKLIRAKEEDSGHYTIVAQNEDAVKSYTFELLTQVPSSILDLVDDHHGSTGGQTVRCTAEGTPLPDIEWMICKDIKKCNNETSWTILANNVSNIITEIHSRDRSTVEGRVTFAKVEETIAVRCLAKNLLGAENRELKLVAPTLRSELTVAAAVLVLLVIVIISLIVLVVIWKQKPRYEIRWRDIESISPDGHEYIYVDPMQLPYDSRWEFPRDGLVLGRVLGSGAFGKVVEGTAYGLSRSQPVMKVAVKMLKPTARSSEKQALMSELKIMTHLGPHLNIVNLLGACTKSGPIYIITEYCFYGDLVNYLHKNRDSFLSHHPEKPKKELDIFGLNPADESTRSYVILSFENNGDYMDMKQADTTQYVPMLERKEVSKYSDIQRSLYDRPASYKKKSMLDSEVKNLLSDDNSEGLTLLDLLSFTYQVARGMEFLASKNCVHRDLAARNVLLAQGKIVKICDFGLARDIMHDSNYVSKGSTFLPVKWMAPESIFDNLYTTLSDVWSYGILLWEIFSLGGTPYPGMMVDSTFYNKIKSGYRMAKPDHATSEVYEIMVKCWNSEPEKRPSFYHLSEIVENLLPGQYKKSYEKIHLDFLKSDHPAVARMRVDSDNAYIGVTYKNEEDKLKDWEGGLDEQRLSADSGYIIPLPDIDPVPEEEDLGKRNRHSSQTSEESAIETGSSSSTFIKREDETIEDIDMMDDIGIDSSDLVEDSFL
Chain of Platelet-derived growth factor receptor alpha (Homo sapiens), P16234 [T674I] (P16234 whole entry T674I): as the sequence (P16234 whole entry V561D) above, with D561V, T674I counted along it
Chain of Tyrosine-protein kinase Lyn (Homo sapiens) (P07948 2-512 limits assumed): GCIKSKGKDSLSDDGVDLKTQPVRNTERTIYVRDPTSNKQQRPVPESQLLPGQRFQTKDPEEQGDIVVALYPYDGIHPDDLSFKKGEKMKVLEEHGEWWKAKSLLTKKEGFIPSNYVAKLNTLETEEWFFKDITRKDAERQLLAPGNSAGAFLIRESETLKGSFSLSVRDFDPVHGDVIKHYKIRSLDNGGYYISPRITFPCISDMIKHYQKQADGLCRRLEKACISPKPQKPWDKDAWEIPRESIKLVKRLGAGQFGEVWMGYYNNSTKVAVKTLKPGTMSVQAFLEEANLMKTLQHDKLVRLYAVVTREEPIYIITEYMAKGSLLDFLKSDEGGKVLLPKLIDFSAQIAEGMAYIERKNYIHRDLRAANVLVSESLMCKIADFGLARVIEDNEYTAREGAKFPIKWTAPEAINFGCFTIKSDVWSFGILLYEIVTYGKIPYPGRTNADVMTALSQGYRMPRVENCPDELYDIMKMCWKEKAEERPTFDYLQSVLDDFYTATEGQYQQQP
Chain of Platelet-derived growth factor receptor alpha (Homo sapiens) (P16234 whole entry): as the sequence (P16234 whole entry V561D) above, with D561V counted along it
Chain of Platelet-derived growth factor receptor alpha (Homo sapiens), P16234 [D842V] (P16234 whole entry D842V): as the sequence (P16234 whole entry V561D) above, with D561V, D842V counted along it

As to `CS(=O)(=O)Nc1ccc(-c2ccc3c(NC(=O)C4CC4)n[nH]c3c2)cc1`, the inhibition amounted to 3.75% in test [1]; 3.8% in test [2]; 4.62% in test [3]; 2.46% in test [4]; 3.58% in test [5]; 0.84% in test [6]. Also, the inhibition in [7] is 3.15%; in test [8], 6.7%; in test [9], -3.22%; in test [10], 3.2%; in [11] it was 7.76%; in test [12], 12.9%. For the same compound, the inhibition in test [13] is 28.5%; in test [14], 3.79%; in [15], 10.3%; in test [16], 4.77%; in test [17], 4.09%; in [18], 5.95%. In addition, the inhibition was found to be 26.5% in test [19] and 3.96% in test [20].

As to `COc1cc(N2CCN(C(C)C)CC2)ccc1Nc1nc(Nc2cccc(F)c2C(=O)O)c2cc[nH]c2n1`, the inhibition in test [1] stood at 91.8%; in test [2], 4.91%; in test [3], 8.65%; in test [4] it was 3.03%; in test [5], 6.2%; in test [6], 1.01%. Besides, the inhibition in test [7] worked out at 4.62%; in test [8], 9.65%; in [9] it was 1.52%; in [10] it was 4.22%; in test [11] it was 10.5%; in [12], 11.3%. Also, the inhibition in test [13] was found to be 12.8%; in [14], 3.04%; in test [15], 3.08%; in test [16], 7.14%; in test [17] it was 8.84%; in test [18], 5.91%. Besides, the figures for the inhibition in [19] and in [20] were 5.37% and 7.62%, respectively.

For `COc1ccc(Nc2ncc(-c3ccccc3)o2)cc1OC`, the inhibition in test [1] is 2.24%; in test [2] it was 7.52%; in [3], 37.3%; in [4], 5.1%; in [5], 32.9%; in test [6], -0.52%. In addition, the inhibition in test [7] was determined as 5.18%; in test [8] it was 2.78%; in test [9] it was 1.69%; in test [10], 2.37%; in test [11] it was 19.2%; in [12], 25.9%. For the same compound, the inhibition in test [13] worked out at 68.6%; in test [14], 5.83%; in test [15], 28.4%; in test [16] it was 42.2%; in test [17], 94.4%; in [18] it was 48.8%. In addition, the values for the inhibition in test [19] and in [20] were 77% and 25.5%, respectively.

Turning to `N#Cc1ccc2c(-c3ccnc(NC4CC4)n3)c(-c3ccc(F)cc3)nn2c1`, the inhibition in test [1] is -0.2%; in test [2], -0.29%; in [3], 1.87%; in test [4], -0.74%; in test [5], 1.81%; in [6], 0.43%. Besides, the inhibition is 2.56% in test [7]; 3.34% in test [8]; 3.65% in test [9]; 0.58% in [10]; -0.28% in test [11]; 2.76% in test [12]. The inhibition in [13] was 11.6%; in test [14], -0.1%; in test [15], 6.91%; in [16], 6.42%; in [17], 6.15%; in [18] it was 1.97%. Besides, the inhibition in [19] is 8.16%; in [20], 2.34%.

With `NS(=O)(=O)c1ccc(N/N=C2\C(=O)Nc3cccc(CCc4ccncc4)c32)cc1`, the inhibition in test [1] was 1.43%; in [2], 2.64%; in test [3], 6.56%; in test [4], 2.69%; in test [5], 5.45%; in test [6] it was 2.62%. The inhibition in [7] was determined as 3.17%; in test [8], 10.5%; in [9], 15.4%; in [10], 12.2%; in test [11], 24.2%; in test [12] it was 33.5%. The inhibition in [13] turned out to be 60.7%; in test [14], 16.9%; in test [15], 58.5%; in test [16] it was 6.75%; in test [17], 34.6%; in test [18], 26.3%. Further, the figures for the inhibition in test [19] and in [20] were 72.3% and 29.6%, respectively.

In the case of `CN(C)CCNC(=O)Nc1ccc(N(C)c2ccnc(Nc3ccc(CS(C)(=O)=O)cc3)n2)cc1`, the inhibition stood at 10.1% in test [1]; 5.57% in test [2]; 9.57% in test [3]; 2.36% in [4]; 7.59% in test [5]; 0.57% in [6]. Also, the inhibition in test [7] was determined as 4.35%; in test [8] it was 5.93%; in test [9], 25.4%; in test [10], 3.67%; in test [11] it was 10.1%; in test [12], 19.4%. Besides, the inhibition in test [13] is 54%; in [14] it was 9.49%; in test [15] it was 36.1%; in test [16], 9.77%; in test [17] it was 42.5%; in [18] it was 39.2%. The inhibition in test [19] is 67.4%; in [20], 28.4%.

Regarding `Nc1nccc(-c2c(-c3ccc(F)cc3)ncn2C2CCNCC2)n1`, the inhibition in [1] is -1.33% and 1.18%; in test [2], -0.63% and 1.67%; in [3], 9.44% and 9.35%; in [4], -1.82% and 1.01%; in [5], 7.55% and 6.33%; in [6], 0.83% and 0.35%. Further, the inhibition in [7] is 2.87% and 1.44%; in test [8], -2.37% and 2.87%; in test [9], -2.98% and 4.72%; in test [10], -3.15% and 1.87%; in [11], 4.78% and 1.25%; in [12] it was 1.26% and 2.55%. The inhibition was 32.6% and 7.91% in [13]; 3.48% and 2.03% in [14]; 9.35% and 6.11% in test [15]; -2.56% and 3.91% in test [16]; 1.13% and 1.39% in [17]; 4.62% and 3.92% in [18]. In addition, the inhibition in [19] is 19.5% and 6.51%; in test [20], 3.91% and 1.3%.

The record behind these values is ChEMBL document CHEMBL1961873, “Compounds: GSK PKIS; Assays: Nanosyn kinase panel” (2012).
